Experiment [1] addresses T1, Mitogen-activated protein kinase kinase kinase 7 (Homo sapiens) (UniProt O43318).
T1 sequence (whole entry): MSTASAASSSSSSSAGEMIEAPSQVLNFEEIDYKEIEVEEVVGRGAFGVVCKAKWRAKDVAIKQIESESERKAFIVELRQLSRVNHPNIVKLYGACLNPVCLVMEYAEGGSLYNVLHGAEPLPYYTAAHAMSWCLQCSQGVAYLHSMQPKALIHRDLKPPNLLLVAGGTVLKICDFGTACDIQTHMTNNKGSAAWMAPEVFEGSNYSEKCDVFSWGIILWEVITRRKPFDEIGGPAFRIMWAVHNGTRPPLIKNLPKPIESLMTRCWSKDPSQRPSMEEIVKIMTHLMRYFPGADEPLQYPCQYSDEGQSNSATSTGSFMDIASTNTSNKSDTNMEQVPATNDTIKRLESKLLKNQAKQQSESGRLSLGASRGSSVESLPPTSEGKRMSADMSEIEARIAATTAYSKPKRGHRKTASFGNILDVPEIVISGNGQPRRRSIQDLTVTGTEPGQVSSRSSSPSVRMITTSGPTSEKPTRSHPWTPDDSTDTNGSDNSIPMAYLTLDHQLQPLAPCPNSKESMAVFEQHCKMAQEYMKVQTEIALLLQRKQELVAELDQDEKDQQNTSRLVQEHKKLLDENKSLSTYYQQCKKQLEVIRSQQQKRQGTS
The conditions noted are these: at 10 µM.

Experiment [2] deals with T2, Serine/threonine-protein kinase TAO1 (Homo sapiens) (UniProt Q7L7X3).
T2 sequence (whole entry): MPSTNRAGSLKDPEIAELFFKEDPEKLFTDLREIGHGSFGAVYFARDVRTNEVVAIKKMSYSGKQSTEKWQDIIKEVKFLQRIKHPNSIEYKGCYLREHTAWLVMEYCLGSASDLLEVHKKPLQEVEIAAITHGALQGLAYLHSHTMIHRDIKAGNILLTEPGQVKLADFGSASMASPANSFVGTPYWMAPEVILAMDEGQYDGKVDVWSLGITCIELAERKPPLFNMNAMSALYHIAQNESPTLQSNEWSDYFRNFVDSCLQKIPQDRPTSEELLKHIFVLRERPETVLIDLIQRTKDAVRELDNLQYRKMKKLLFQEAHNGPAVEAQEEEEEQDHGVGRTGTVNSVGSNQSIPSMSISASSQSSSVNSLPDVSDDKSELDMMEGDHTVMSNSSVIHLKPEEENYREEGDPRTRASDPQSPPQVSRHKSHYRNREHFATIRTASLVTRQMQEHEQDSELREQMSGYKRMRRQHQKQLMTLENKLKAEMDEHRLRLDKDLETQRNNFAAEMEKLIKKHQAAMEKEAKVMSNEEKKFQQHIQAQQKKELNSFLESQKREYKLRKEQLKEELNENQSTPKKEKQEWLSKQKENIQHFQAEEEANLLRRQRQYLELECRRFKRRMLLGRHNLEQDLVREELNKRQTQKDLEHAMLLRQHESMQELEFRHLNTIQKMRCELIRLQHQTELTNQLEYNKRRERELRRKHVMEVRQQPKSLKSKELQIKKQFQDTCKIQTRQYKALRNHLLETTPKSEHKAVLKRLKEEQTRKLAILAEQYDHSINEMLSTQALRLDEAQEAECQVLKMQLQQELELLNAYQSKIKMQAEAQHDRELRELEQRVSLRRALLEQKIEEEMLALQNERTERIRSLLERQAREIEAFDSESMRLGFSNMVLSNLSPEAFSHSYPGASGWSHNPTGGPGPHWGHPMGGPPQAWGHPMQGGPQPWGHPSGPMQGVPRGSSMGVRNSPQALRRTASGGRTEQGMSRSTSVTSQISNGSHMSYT
The conditions noted are these: at 1 µM.

Experiment [3] deals with T2, Serine/threonine-protein kinase TAO1 (Homo sapiens). The conditions noted are these: at 10 µM.
The target in experiment [4] is T3, Serine/threonine-protein kinase TAO2 (Homo sapiens) (UniProt Q9UL54).
T3 sequence (whole entry): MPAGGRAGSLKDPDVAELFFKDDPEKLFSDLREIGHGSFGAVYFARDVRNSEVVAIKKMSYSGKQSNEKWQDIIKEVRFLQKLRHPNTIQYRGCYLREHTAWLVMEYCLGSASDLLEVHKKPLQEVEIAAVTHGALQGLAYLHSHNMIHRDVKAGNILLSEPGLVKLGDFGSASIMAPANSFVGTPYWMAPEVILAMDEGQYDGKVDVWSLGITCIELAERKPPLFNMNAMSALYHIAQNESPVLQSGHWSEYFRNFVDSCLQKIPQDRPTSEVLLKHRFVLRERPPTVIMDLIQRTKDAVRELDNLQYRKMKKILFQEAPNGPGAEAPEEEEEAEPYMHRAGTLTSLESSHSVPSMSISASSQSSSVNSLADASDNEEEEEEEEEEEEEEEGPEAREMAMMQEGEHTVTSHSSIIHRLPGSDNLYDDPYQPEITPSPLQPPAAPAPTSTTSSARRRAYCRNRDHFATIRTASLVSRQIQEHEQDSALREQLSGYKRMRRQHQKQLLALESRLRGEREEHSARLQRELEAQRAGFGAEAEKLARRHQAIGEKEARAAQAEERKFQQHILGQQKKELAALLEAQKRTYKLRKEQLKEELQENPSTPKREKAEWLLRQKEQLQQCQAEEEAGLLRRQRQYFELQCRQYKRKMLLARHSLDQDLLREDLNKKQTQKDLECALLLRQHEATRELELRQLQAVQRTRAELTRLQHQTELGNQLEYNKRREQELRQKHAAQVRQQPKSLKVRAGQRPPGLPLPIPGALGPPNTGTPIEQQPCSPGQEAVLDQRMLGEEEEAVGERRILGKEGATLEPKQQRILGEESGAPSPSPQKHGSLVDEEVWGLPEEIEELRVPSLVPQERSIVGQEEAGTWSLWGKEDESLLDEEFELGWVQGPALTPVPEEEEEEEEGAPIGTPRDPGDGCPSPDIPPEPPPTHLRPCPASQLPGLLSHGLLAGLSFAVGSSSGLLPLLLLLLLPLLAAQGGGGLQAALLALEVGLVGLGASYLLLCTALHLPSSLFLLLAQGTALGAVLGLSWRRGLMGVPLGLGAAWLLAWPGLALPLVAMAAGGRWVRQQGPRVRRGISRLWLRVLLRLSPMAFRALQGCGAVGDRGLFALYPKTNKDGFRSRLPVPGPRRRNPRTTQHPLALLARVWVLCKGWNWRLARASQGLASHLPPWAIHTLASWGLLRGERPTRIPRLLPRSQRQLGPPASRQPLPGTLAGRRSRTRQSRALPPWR
The conditions noted are these: at 1 µM.

The target of experiment [5] is T3, Serine/threonine-protein kinase TAO2 (Homo sapiens). The conditions noted are these: at 10 µM.
Experiment [6] deals with T4, Serine/threonine-protein kinase TAO3 (Homo sapiens) (UniProt Q9H2K8).
T4 sequence (whole entry): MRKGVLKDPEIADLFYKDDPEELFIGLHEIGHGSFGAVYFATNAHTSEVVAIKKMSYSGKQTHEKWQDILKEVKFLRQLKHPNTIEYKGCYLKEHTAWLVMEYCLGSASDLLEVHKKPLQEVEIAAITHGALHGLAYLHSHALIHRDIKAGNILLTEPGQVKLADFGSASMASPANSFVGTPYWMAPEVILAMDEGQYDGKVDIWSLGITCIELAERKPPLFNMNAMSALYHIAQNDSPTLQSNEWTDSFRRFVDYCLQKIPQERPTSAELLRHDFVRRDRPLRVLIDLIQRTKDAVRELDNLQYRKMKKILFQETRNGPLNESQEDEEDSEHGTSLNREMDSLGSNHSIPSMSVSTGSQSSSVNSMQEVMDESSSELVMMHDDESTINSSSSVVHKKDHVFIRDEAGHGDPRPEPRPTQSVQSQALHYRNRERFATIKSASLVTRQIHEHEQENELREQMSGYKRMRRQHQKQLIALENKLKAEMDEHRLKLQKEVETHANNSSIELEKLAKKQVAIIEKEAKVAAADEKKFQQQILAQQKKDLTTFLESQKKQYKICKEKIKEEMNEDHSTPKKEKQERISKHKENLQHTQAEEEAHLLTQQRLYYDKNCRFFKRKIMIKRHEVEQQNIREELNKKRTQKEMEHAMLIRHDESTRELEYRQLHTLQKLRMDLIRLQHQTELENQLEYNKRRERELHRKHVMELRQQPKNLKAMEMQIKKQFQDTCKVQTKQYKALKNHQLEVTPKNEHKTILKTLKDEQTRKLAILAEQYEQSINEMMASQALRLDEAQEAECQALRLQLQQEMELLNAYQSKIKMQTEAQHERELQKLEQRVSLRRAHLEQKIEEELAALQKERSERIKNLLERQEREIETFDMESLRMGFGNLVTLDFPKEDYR
The conditions noted are these: at 1 µM.

The target of experiment [7] is T4, Serine/threonine-protein kinase TAO3 (Homo sapiens). The conditions noted are these: at 10 µM.
The target of experiment [8] is T5, Serine/threonine-protein kinase TBK1 (Homo sapiens) (UniProt Q9UHD2).
T5 sequence (whole entry): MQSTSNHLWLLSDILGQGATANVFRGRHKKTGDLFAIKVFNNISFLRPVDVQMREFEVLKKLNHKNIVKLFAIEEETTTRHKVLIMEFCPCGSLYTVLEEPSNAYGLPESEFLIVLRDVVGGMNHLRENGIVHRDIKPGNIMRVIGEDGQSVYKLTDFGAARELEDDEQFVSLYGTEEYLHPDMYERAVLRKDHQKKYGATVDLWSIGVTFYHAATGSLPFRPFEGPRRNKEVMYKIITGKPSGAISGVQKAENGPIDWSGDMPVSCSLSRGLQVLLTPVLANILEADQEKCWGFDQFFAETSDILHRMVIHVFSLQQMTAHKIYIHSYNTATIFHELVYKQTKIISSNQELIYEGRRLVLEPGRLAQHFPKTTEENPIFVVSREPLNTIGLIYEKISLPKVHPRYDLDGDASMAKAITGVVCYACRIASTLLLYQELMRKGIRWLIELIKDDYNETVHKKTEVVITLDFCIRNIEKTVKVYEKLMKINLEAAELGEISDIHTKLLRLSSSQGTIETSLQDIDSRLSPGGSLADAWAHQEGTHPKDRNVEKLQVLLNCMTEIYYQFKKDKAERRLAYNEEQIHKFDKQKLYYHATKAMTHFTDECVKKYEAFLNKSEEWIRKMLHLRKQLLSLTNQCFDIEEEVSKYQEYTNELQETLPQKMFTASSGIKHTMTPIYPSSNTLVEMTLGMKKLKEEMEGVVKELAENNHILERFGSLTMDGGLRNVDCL
The conditions noted are these: at 1 µM.

The target in experiment [9] is T5, Serine/threonine-protein kinase TBK1 (Homo sapiens). The conditions noted are these: at 10 µM.
In experiment [10] the target is T6, TGF-beta receptor type-1 (Homo sapiens) (UniProt P36897).
T6 sequence (whole entry): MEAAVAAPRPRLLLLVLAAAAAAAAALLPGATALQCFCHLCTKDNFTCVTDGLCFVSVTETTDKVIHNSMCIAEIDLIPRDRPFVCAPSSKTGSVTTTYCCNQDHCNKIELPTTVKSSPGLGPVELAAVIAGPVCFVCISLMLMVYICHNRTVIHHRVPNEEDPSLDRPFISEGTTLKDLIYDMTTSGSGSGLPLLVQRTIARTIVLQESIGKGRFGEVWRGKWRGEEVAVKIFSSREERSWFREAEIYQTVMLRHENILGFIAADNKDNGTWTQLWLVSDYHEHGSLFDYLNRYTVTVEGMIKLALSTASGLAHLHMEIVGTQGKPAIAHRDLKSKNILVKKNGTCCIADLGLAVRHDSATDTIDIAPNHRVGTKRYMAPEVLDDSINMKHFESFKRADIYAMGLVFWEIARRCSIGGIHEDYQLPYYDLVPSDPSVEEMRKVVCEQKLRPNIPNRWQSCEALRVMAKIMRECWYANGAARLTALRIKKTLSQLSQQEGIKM
The conditions noted are these: at 1 µM.

The target in experiment [11] is T6, TGF-beta receptor type-1 (Homo sapiens). The conditions noted are these: at 10 µM.
Experiment [12] deals with Insulin-like growth factor 1 receptor (Homo sapiens) (UniProt P08069). The conditions noted are these: at 1 µM.
Chain of Insulin-like growth factor 1 receptor (Homo sapiens) (P08069 31-736 limits assumed): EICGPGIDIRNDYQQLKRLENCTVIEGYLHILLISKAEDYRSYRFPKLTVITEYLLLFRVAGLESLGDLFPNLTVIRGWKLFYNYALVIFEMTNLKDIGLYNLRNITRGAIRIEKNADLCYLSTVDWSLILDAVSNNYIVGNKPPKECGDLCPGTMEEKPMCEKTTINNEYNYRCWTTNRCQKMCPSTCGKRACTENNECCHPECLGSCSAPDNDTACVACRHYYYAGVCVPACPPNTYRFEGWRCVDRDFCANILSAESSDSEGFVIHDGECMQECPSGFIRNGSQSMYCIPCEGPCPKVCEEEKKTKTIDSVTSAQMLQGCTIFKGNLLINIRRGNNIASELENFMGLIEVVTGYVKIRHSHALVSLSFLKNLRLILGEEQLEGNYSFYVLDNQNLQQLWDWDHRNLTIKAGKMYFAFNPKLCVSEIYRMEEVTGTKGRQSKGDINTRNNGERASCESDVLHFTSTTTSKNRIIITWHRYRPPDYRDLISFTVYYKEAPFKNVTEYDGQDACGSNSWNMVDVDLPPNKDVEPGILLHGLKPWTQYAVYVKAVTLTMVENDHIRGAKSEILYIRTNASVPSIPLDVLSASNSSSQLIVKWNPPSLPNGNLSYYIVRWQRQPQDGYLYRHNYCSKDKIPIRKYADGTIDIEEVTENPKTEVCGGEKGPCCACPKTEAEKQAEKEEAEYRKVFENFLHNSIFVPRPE
Chain of Insulin-like growth factor 1 receptor (Homo sapiens) (P08069 741-1367 limits assumed): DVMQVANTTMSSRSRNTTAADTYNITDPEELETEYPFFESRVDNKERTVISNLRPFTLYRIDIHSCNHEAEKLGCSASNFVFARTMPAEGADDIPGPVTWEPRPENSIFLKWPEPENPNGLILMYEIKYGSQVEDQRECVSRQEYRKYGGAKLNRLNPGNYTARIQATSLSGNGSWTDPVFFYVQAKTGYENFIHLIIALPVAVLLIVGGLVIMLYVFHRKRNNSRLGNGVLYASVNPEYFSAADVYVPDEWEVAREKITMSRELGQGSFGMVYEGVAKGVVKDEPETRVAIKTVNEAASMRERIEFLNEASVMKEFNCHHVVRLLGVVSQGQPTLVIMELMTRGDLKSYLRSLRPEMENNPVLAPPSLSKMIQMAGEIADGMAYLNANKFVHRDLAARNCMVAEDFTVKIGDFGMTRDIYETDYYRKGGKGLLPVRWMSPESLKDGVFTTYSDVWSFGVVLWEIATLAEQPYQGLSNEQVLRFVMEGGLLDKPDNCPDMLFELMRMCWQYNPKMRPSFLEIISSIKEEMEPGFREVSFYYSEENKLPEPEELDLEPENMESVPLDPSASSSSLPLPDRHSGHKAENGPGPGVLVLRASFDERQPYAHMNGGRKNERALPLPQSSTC
For experiment [13] the target is unchanged. The conditions noted are these: at 10 µM.
Experiment [14] addresses T7, Inhibitor of nuclear factor kappa-B kinase subunit alpha (Homo sapiens) (UniProt O15111).
T7 sequence (whole entry): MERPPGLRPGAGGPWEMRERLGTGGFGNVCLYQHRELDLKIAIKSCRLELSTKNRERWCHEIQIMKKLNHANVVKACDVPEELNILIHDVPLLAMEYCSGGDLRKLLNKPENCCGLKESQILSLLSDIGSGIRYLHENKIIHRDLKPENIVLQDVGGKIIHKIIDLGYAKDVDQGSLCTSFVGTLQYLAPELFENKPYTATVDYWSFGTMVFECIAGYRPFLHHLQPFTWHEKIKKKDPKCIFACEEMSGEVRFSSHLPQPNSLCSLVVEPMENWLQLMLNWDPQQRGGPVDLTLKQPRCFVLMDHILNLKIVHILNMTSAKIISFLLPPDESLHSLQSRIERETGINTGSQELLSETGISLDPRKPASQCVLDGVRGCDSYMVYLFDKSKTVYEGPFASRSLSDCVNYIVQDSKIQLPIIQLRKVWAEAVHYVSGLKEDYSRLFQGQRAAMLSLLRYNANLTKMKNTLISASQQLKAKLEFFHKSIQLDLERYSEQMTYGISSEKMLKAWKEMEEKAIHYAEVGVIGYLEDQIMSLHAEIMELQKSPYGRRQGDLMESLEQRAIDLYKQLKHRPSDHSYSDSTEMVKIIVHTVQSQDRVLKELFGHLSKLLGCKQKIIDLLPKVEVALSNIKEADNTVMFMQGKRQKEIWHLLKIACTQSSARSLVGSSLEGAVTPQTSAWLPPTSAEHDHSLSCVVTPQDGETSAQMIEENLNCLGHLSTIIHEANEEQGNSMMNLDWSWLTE
The conditions noted are these: at 1 µM.

The target in experiment [15] is T7, Inhibitor of nuclear factor kappa-B kinase subunit alpha (Homo sapiens). The conditions noted are these: at 10 µM.

Drawing on ChEMBL document CHEMBL2218924, “A broad activity screen in support of a chemogenomic map for kinase signalling research and drug discovery” (Biochem J, 2013), this text covers residual activity for one compound.

For the compound `O=C(NC(NC(=S)Nc1ccc(F)c([N+](=O)[O-])c1)C(Cl)(Cl)Cl)C(c1ccccc1)c1ccccc1` (stereo not given), the residual activity in [1] is 92%; in [2], 93%; in experiment [3], 83%; in experiment [4], 91%; in experiment [5], 92%; in [6] it was 96%. In addition, the residual activity in [7] is 90%; in [8] it was 96%; in [9], 74%; in experiment [10], 98%; in experiment [11], 87%; in experiment [12], 85%. For the same compound, the residual activity in [13] came to 85%; in [14] it was 90%; in [15], 100%.
